Measured values from the supplement of paper PMC10338343.
± gives the standard deviation.

Test system: MILI (PIWIL2) piRISC loaded with piRNA #1 (26 nt)
Experiment: pre-steady-state target cleavage rate (min^-1); guide: piRNA #1 5'p-UGAGGUAGUAGGUUGUAUAGUAUCCA; MIWI and MILI are mouse PIWI proteins and EfPiwi is from a freshwater sponge; tags in brackets are library labels; higher = faster piRNA-guided slicing of the target
Settings: auxiliary factor: 500 nM mouse GTSF1
In short: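 For Cleave-'n-Seq, a transcribed, DNA-blocked target RNA library […] met 1 nM active affinity-purified piRISC with one synthetic guide at 33 °C for 0–8 or 0–960 min in HEPES–potassium acetate buffer, with or without 500 nM GTSF1 partner protein. Uncleaved targets were sequenced and normalised to depth and weakly complementary targets, with three trials pooled and k3 capped at 0.0001 min^-1. A burst-and-steady-state fit supplied the pre-steady-state cleavage rate.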
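Also: 1 nM active piRISC with 0.1 nM target library at 33 °C single turnover.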

| Sequence | pre-steady-state target cleavage rate |
| --- | --- |
| GGAGACCUUACUAUUCAAGCUACUACCUCA | 0.235 ± 0.013 |
| GGAGACCUAUCUUAUCAACCUACUACCUCA | 0.0106 ± 0.0025 |
| GGAGACCUAUGAUAUCAACUCUACUACCUCA | < 0.0001 |
| GGAGACCUAUGUAUUCAUCCUACUACCUCA | 0.0771 ± 0.011 |
| GGAGACCUAUGAAUACAACCUACUAACUCA | 0.00512 ± 0.0027 |
| GGAGACCAUACUAUAGAACCUACUUCCUCA | 0.0428 ± 0.013 |
| GGAGACCUAUGAUAUGUUGCUACUACCUCCA | < 0.0001 |
| GGAGACCUUAGUAUACAACCAACUACCUCA | 0.00446 ± 0.0029 |
| GGAGACCUAUCUAUACUACCAACUACCUCA | 0.00495 ± 0.0022 |
| GGAGACCUAUGUAUAUCAACCUACUACCUCA | 0.00312 ± 0.0027 |
| GGAGACCUAUGUAUACAUCCUACUUCCUCA | 0.0795 ± 0.013 |
| GGAGACCUAACUAAACUACCUACUACCUCA | 0.0594 ± 0.017 |
| GGAGUGGAUACUUUAGAACCUACUACCUCA | 0.116 ± 0.0096 |
| GGAGACCUAUGAUAUGUUGCUACUUCCACA | < 0.0001 |
| GGAGACCUAUCUAUACAACGUACUACGUCA | 0.00657 ± 0.0026 |
| GGAGACGAUACUAAAGAACCUACUACCUCA | 0.166 ± 0.011 |
| GGAGUGGAUUCUUUACAACCUACUACCUCA | 0.16 ± 0.0093 |
| GGAGACCUAUGUAUACAACCUACUACCUUCA | 0.0648 ± 0.0099 |
| GGAGACCUAACUAUACAACCUACUUACCUCA | 0.135 ± 0.021 |
| GGAGACCUAUGAUAUGUUUCUACUACCUCA | < 0.0001 |

| Sequence | pre-steady-state target cleavage rate |
| --- | --- |
| GGAGACCUAUGUAUACAACCUACUACACUCA | 0.12 ± 0.018 |
| GGAGACCUAUGUAAACAACCUACUAGCUCA | 0.00495 ± 0.0023 |
| GGAGACCUAUGAUAUGACCUACUACCUCA | 0.0053 ± 0.0031 |
| GGAGAGGAUAGUAUACUACCUACUACCUCA | 0.0295 ± 0.0076 |
| GGAGACCUAACAAUACAACCUACUUCCUCA | 0.0651 ± 0.019 |
| GGAGAGGAUACUAUACUACCUACUAGCUCA | 0.0852 ± 0.013 |
| GGAGACCAUACUAAUGAACCUACUACCUCA | 0.0422 ± 0.011 |
| GGAGUGGAUACUUUACAACCUACAACCUCA | 0.0647 ± 0.0091 |
| GGAGACCUUACUAUACUACCUACAACCUCA | 0.13 ± 0.011 |
| GGAGUGGAUACUAUACAACCUACCACCUCA | 0.0748 ± 0.01 |
| GGAGACCUAUGUAUACAAGGAACUACCUCA | 0.00296 ± 0.0028 |
| GGAGACCUAUGAUAUGAAACUACUACCUCA | < 0.0001 |
| GGAGACCUUACUAUACAAGCUACAACCUCA | 0.239 ± 0.018 |
| GGAGACCUAUGUAUACAACCUACCUACCUCA | 0.0358 ± 0.0076 |
| GGAGACCUAUCAAUACAACCUACUACCACA | 0.0775 ± 0.019 |
| GGAGACCUUCCUAUACAACCUACUACCUCA | 0.113 ± 0.027 |
| GGAGACCUAUCUAUACAACCAACUACGUCA | 0.00385 ± 0.0021 |
| GGAGACCAUUCUAUACAACCUACUACCUCA | 0.136 ± 0.013 |
| GGAGACGAUACCUAUACAACCUACUACCUCA | 0.104 ± 0.025 |
| GGAGACCUUACAAUUCAACCUACUACCUCA | 0.102 ± 0.013 |
